Reference: PubChem BioAssay AID743318 (Broad Institute, 2014)
Measured potencies and affinities stand elsewhere. The source made the active and inactive calls.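 Rule for the calls: active = cytotoxic signal drop whose half-maximal concentration is at most twice the top valid dose; inconclusive = flat drop between 30% and 70%, or poor fit; inactive = the rest.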

Assay: loss of A549 viability via ATP – cell-based, plate reader, dry powder, set 7, cytotoxicity control, dose response (AID 743318)
Details: CellTiter-Glo ATP luminescence, 72 h; series mostly up to 26 µM

Question: Which outcome does the source give for `CSc1nc2ccccc2n1CCOc1cc(C)ccc1C(C)C` here?
Answer: inactive

Question: For `Cc1cccc(OCCn2c(=S)[nH]c3c(F)cccc32)c1`, which outcome is on record?
Answer: inactive

Question: For `COCc1nc2ccccc2n1CCOc1ccc(C(C)(C)C)cc1`, which outcome is on record?
Answer: inactive

Question: With `Fc1ccc2c(c1)[nH]c(=S)n2CCOc1ccccc1` as the compound, how does the outcome read?
Answer: inactive

Question: With `Cc1ccc(OCCn2c(=S)[nH]c3ccccc32)c(C)c1` as the compound, how does the outcome read?
Answer: inactive

Question: For `Cc1cccc(OCCn2c(=S)[nH]c3ccccc32)c1`, which outcome is on record?
Answer: inactive

Question: For `Cc1ccc(OCCn2c(SCCO)nc3ccccc32)c(C(C)C)c1`, which outcome is on record?
Answer: inactive

Question: Which outcome does the source give for `Fc1ccc(OCCn2c(=S)[nH]c3ccccc32)cc1` here?
Answer: inactive

Question: Which outcome does the source give for `Fc1cccc(OCCn2c(=S)[nH]c3ccccc32)c1` here?
Answer: inactive

Question: With `Cc1ccccc1OCCn1c(=S)[nH]c2ccccc21` as the compound, how does the outcome read?
Answer: inactive

Question: With `CC(C)(C)c1ccccc1OCCn1c(=S)[nH]c2ccccc21` as the compound, how does the outcome read?
Answer: inactive

Question: For `Cc1ccc2c(c1)[nH]c(=S)n2CCOc1ccccc1`, which outcome is on record?
Answer: inactive

Question: For `c1ccc(OCCn2cnc3ccccc32)cc1`, which outcome is on record?
Answer: inactive

Question: With `Cc1ccc(C(C)C)c(OCCn2c(CO)nc3ccccc32)c1` as the compound, how does the outcome read?
Answer: inactive

Question: With `CCOc1ccc(OCCn2c(=S)[nH]c3ccccc32)cc1` as the compound, how does the outcome read?
Answer: inactive

Question: Which outcome does the source give for `Fc1ccccc1OCCn1c(=S)[nH]c2ccccc21` here?
Answer: inactive

Question: With `Cc1ccc(C(C)C)c(OCCn2c(=S)[nH]c3c(F)cccc32)c1` as the compound, how does the outcome read?
Answer: inactive

Question: For `Cc1cccc(OCCn2c(=S)[nH]c3cc(F)ccc32)c1`, which outcome is on record?
Answer: inactive

Question: For `Fc1cccc2c1[nH]c(=S)n2CCOc1ccccc1`, which outcome is on record?
Answer: inactive

Question: With `S=c1[nH]c2cccc(Cl)c2n1CCOc1ccccc1` as the compound, how does the outcome read?
Answer: inactive

Question: Which outcome does the source give for `O=c1[nH]c2ccccc2n1CCOc1ccccc1` here?
Answer: inactive

Question: Which outcome does the source give for `Cc1ccc(C(C)C)c(OCCn2c(=S)[nH]c3c(C)cccc32)c1` here?
Answer: inactive

Question: For `Cc1ccc(OCCn2c(C)nc3ccccc32)cc1`, which outcome is on record?
Answer: inactive

Question: For `CC(C)c1ccccc1OCCn1c(=S)[nH]c2ccccc21`, which outcome is on record?
Answer: inactive

Question: For `Cc1ccc(C(C)C)c(OCCn2c(=S)[nH]c3cccc(Cl)c32)c1`, which outcome is on record?
Answer: inactive
